# Screening results as filed in PubChem BioAssay.
# MARV entry inh – Marburg virus entry inhibition; Marburg virus pseudotyped entry inhibition, cell reporter; Potency, µM (top dose mostly 37.8 µM), without a hit: top-dose activity change, negative = inhibition, actives largely listed as inhibitors; 300,000 compounds, 1.8% hits; AID 540276; calls by dose curve; tested in HEK293 cells; note: potency is the fitted concentration of half-maximal effect
# HCV inh – HCV inhibition; Huh7.5.1 HCVcc-Cre infection, luciferase reporter, 44 h; Potency, µM (top dose mostly 41.8 µM), without a hit: at the top dose activity change, negative = inhibition, actives largely listed as inhibitors; 340,000 compounds, 3.4% hits; active = well fitted inhibition curve with a large enough effect; inconclusive = small, poorly fitted or top-dose-only effect, or another doubt; inactive = no such curve, though single readings can be large or run the other way; note: potency is the fitted concentration of half-maximal effect
#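 A cell-based infection assay in which seeded cells (1,000 per well) receive test compound after 4 h, are inoculated with HCVcc-Cre at approximately 0.5 moi, and are incubated 44 h before luminescence detection.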
# HCMV antiviral – human cytomegalovirus inhibition; activity change, negative = inhibition, % at 57.5 µM; HFF cells, HCMV-luciferase reporter, 72 h; stronger effect = lower value; 410,000 compounds, 4.5% hits; in the data active = activity change below about -60%; inconclusive = no clear call, values can overlap the other calls; inactive = above about -39%
#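 Steps: HFFs plated, 16 h 37C; compounds added; HCMV-luciferase added to MOI 1 PFU/cell; 72 h 37C; OneGlo reagent, 5 min room temperature; luminescence read, normalized to controls.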
# FMDV antiviral – foot and mouth disease virus antiviral activity; Potency, µM (highest dose often 57.9 µM), for inactives: at the top dose activity change, negative = inhibition, most hits filed as inhibitors; 410,000 compounds, 1.2% hits; FMDV antiviral cell-based qHTS; calls by dose curve; tested in HEK293T cells; note: read-out not given here; potency is the fitted concentration of half-maximal effect; nearly all actives have a fitted effect of over 45% in size
# Lassa entry inh – Lassa virus entry inhibition; Lassa virus pseudotype entry inhibition, cell reporter; Potency, µM (doses to about 37.9 µM), for inactives: at the top dose activity change, negative = inhibition, most hits filed as inhibitors; 300,000 compounds, 1.2% hits; AID 540256; calls by dose curve; tested in HEK293 cells; note: potency is the fitted concentration of half-maximal effect; nearly all actives have a fitted effect of over 50% in size
# The depositor's hits bear a star; u = inconclusive; x = not tested or not shown; [ ] = remark or other dose. Hits are enriched below; roughly 7.9% of the tested compounds scored in any of these assays. % is set by controls: 0 for no effect and ±100 for the full control effect.
SMILES,MARV entry inh,HCV inh,HCMV antiviral,FMDV antiviral,Lassa entry inh
COC(=O)C[C@@H]1C=C[C@H](NC(=O)Nc2ccc(OC)cc2)[C@@H](CO)O1,x,x,7,-14%,x
COc1ccc(OC)c(C2=NOC(C(=O)N3CCCc4ccccc43)C2)c1 (stereo not given),17%,u,-60*,-4%,4%
CCN1CCN(c2c(Cl)cccc2NC(=O)c2ccc([N+](=O)[O-])o2)CC1,x,x,-97*,x,x
COc1cccc(-c2nc(S(=O)(=O)c3ccccc3)c(N3CCCCC3)o2)c1,3%[46.1 µM],x,-2,-10%,-24%[46.1 µM]
CCc1nc2ccccc2nc1N1CCN(S(=O)(=O)c2ccccc2)CC1,u,5%,-68*,u,u
COC(=O)c1ccc(Cl)cc1NC(=O)NCc1c(-n2cccc2)sc2c1CCCC2,0%[46.1 µM],x,-1,-23%,-21%[46.1 µM]
COc1ccc(-c2onc(C)c2C)cc1S(=O)(=O)N1CCC(C)CC1,x,x,-79*,-22%,-21%[46.1 µM]
CCCCCCn1c(O)c(/C=N/N2CCCCCC2)c(=O)[nH]c1=O,-2%[46.1 µM],-13%,-64*,-2%,u
CSCCC(NC(=O)c1ccccc1Cl)C(=O)N1CCN(C(c2ccccc2)c2ccccc2)CC1 (stereo not given),u,u,-28,-6%,u
O=c1c2cc([N+](=O)[O-])ccc2nc2n1CCCC2,u,0%,-65*,-7%,u
O=C(O)c1cccc(NC(=O)c2ccc3c(c2)C(=O)N(CC2CCCO2)C3=O)c1 (stereo not given),-7%,2%,-108*,16µM*,-9%
COc1ccc(OCc2cc(C(=O)N(C)Cc3cnccn3)no2)c(Cl)c1,-6%,x,u,29%,-15%
CCc1cccc(CC)c1NC(=O)CSc1nc2ccc(N3C(=O)C4C(C3=O)[C@H]3C=C[C@@H]4C3)cc2s1 (stereo not given in full),-17%,u,-72*,u,-21%
COC(=O)C1=C(C(=O)OC)[C@]2([C@H]3CCCCN[C@@H](Cc4ccccc4)C(=O)N3Cc3ccccc3)C=C[C@H]1O2,x,11µM*,-70*,u,x
Cc1nn(-c2ccccc2)c(C)c1/C=C/C(=O)OCC(=O)N(C)C1CCS(=O)(=O)C1 (stereo not given),49%,-1%,-30,23%,u
CCN1C(=O)/C(=C/N(C(C)=O)c2ccccc2)N(c2ccccc2)C1=S,-1%[46.1 µM],-8%,3,32µM*,-24%
CC(C)N(Cc1nccn1C)C(=O)c1cc(COc2ccc(F)cc2Cl)on1,1%,-54%,-97*,-11%,-4%
Cc1ccccc1-c1noc(-c2ccc(N3CCCC3)c([N+](=O)[O-])c2)n1,5%[46.1 µM],x,-69*,-32%,11%[46.1 µM]
O=C(COc1ccccc1)Nc1ccc2c(c1)Cc1cc(NC(=O)COc3ccccc3)ccc1-2,-1%,u,-80*,-8%,4%
Fc1cccc(CN2CCN3CCCC3C2C2CCCCC2)c1 (stereo not given),u,u,28,u,-2%
Cc1cc(C)cc(N2CC(c3nnc(NC(=O)c4ccco4)s3)CC2=O)c1 (stereo not given),-17%[46.1 µM],x,2,1%,-5%[46.1 µM]
Cc1ccc(Cl)cc1NC(=O)C1CCCN(S(=O)(=O)c2c(C)noc2C)C1 (stereo not given),-16%,4%,10,u,-3%
CCC(NC(=O)CCl)c1ccc(C)cc1 (stereo not given),u,10%,-78*,u,u
COc1cc([N+](=O)[O-])ccc1NC(=O)N1CCC2(CC1)Nc1cc(F)ccc1-n1cccc12,x,x,26,-28%,-2%[46.1 µM]
CC(Oc1ccc(Cl)cc1)C(=O)NCCN1C(=O)S/C(=C\c2cccnc2)C1=O (stereo not given),u,u,-71*,40µM*,u
SMILES,MARV entry inh,HCV inh,HCMV antiviral,FMDV antiviral,Lassa entry inh
Cc1ccc(O)c(-c2cc(C(=O)Nc3ccc(S(=O)(=O)N4CC(C)OC(C)C4)cc3)[nH]n2)c1 (stereo not given),u,11µM*,-14,u,u
O=C(Nc1cccc(C(F)(F)F)c1)C1CCCN1S(=O)(=O)c1cccc2cccnc12 (stereo not given),u,u,-93*,u,u
Cc1ccccc1/C=C/c1cc[n+](C)cc1,x,u,u,-6%,x
O=C(COc1ccc(Cl)cc1Cl)N1CCNC1=O,x,12%,u,23%,x
Cc1cc(C)cc(NC(=O)Cn2nnc(-c3ccccc3F)n2)c1,x,x,-18,-6%,-17%[46.1 µM]
COc1ccc(OC)c([C@H]2/C(=C(\O)c3ccc(C)cc3)C(=O)C(=O)N2Cc2ccco2)c1,-24%[46.1 µM],x,x,x,x
Cc1cccc(N2C(=O)c3cccc4c(N)ccc(c34)C2=O)c1,u,10µM*,u,-1%,u
O=C(CCl)Nc1cc(SCC(O)CO)cc([N+](=O)[O-])c1 (stereo not given),u,1.6µM*,-99*,14µM*,u
COc1ccccc1CN1CCC2(CC1)c1ccccc1[C@@H](NC(=O)c1ccco1)[C@@H]2OC,x,x,x,-3%,x
O=[N+]([O-])c1cnc2ccccc2c1,u,20%,-1,15%,-2%
Cc1ccc(C)c(C(=O)N(Cc2nc(-c3ccc(Cl)cc3)no2)C(C)C)c1,x,10µM*,-17,u,x
Cc1ccc(C2(c3ccc(C)cc3)CC2C(=O)NC(C)C)cc1 (stereo not given),13µM*,-9%,-23,-13%,-3%[46.1 µM]
CCNc1cc(N2CCCC2)ccc1[N+](=O)[O-],-11%,u,-14,-8%,3%
CCC1CN(CCNC(=O)c2cccc(C(=O)OC)c2)Cc2cc(OC)ccc2O1 (stereo not given),x,x,x,54%,x
CCOC(=O)C1C(=O)C=C(c2ccc(Br)cc2)CC1c1ccco1 (stereo not given),u,-19%,19,u,15µM*
Cc1ccc(COCCN2CCN(S(=O)(=O)c3ccccc3)CCC2=O)cc1,x,2%,-30,-23%,x
Cc1cccc(NC(=S)N/N=C/c2ccc([N+](=O)[O-])s2)c1,u,8.9µM*,-93*,-12%,16µM*
Cc1c(/C=C/C(=O)c2ccc(O)cc2)cnn1C,-15%,u,-14,11%,1%
O=C(CCC(=O)Nc1ccc(Cl)cc1Cl)N/N=C/c1ccc([N+](=O)[O-])o1,u,u,-77*,-25%,u
Cc1cc(C)n(-c2ccc(C(=O)Nc3cccc(S(=O)(=O)N4CCCC4)c3)cc2)n1,u,u,-72*,-23%,u
Cc1c(C(=O)N2CCCC2)oc2c1-c1nn(CC(=O)NCc3cccc(Br)c3)cc1CC2,x,x,-27,-18%,u
Cn1cnc([N+](=O)[O-])c1Sc1nc(N)nc2c1ncn2C1CC(O)C(CO)O1 (stereo not given),u,u,-82*,u,u
FC(F)(F)c1ccc(N/N=C/c2cccnc2)nc1,14%[46.1 µM],14%,37,36%,1%
COC(=O)C/C=C/[C@@H](C)[C@H](OC)c1ccccc1Br,-11%[14.2 µM],x,x,x,x
N/C(=N\OCc1ccccc1)c1nonc1N,x,-10%,-15,55%,x
Cn1c(CNc2cccc(Cl)c2)nnc1SCC(=O)OC1CCCCC1,-5%,3%,-80*,-25%,10%
O=C1[C@@H]2Cc3c([nH]c4ccccc34)C(c3ccccc3)N2C(=O)CN1C1CCN(Cc2ccccc2)CC1 (stereo not given in full),u,-19%,-76*,-2%,u
